Measurements as given in ChEMBL document CHEMBL1157539, “Thousands of chemical starting points for antimalarial lead identification” (Nature, 2010).

Key:
Format in all cases: functional
[1] = system: Plasmodium falciparum; experiment: GSK_TCMDC: Inhibition of Plasmodium falciparum 3D7 in whole red blood cells, using parasite LDH activity as an index of growth. Test compounds present at 2uM
[2] = system: Plasmodium falciparum; experiment: GSK_TCMDC: Inhibition of Plasmodium falciparum Dd2 in whole red blood cells, using parasite LDH activity as an index of growth. Test compounds present at 2uM
[3] = system: HepG2; experiment: GSK_TCMDC: Percent inhibition of human HepG2 cell line. Test compounds present at 10uM.

SMILES	Inhibition [1]	Inhibition [2]	Inhibition [3]
COc1ccc(-c2ccccc2OCCCNc2nc(NCCc3ccc(O)cc3)nc(N3CCNCC3)n2)cc1.O=C(O)C(F)(F)F	99%	3%	36%
COc1ccc(Cl)cc1NC(=O)Nc1cc(C)nc2ccccc12	100%	99%	10%
COc1ccc(-n2nc(C)c3c2NC(=O)CC3c2ccccc2OCc2ccc(F)cc2)cc1 (stereo unspecified)	93%	65%	53%
O=C(Cn1c(CCc2cccc(F)c2F)nc(=O)c2ccccc21)N(CCCN1CCCC1)Cc1ccc(-c2ccc(C(F)(F)F)cc2)cc1.O=C(O)C(O)C(O)C(=O)O	100%	80%	54%
NCc1ccc(CNCc2cccc(-c3cccc(-c4nc5ccccc5[nH]4)c3)c2)cc1.O=C(O)C(F)(F)F	100%	11%	7%
Cc1cc(N[C@@H](Cc2ccccc2)C(=O)Nc2ccccc2)nc(NCC2CCCCC2)n1.O=C(O)C(F)(F)F	98%	55%	12%
Cc1ccc2nc3sc(C(=O)NCCCN4CCC(N5CCCCC5)CC4)cc3cc2c1	100%	71%	11%
COc1ccc(-c2ccc(NC(=O)c3cccs3)cc2)cc1CN1CCCN(C)CC1.O=C(O)C(F)(F)F	100%	30%	31%
OC(CNc1ccnc(Nc2ccccc2)n1)c1cccc(C(F)(F)F)c1 (stereo unspecified)	100%	61%	16%
CN(C)CCOc1cc(O)c2c(c1)OC(C)(C)C=C2c1cccs1	99%	10%	29%
CCCCNCc1ccc(-c2nc(CN(CCCn3ccnc3)C(=O)NC3CC3c3ccccc3)cs2)cc1.O=C(O)C(F)(F)F (stereo unspecified)	100%	34%	21%
O=C(Nc1ccc(-c2nc3ccccc3[nH]2)cc1)c1ccc(-c2cccc([N+](=O)[O-])c2)o1	100%	97%	47%
Cc1c(N=O)cc(C(C)(C)C)c(O)c1C(=O)Nc1ccc([N+](=O)[O-])cc1Cl	100%	98%	72%
CCCNCc1ccc(-c2ccc(CN(Cc3cnc(C)cn3)C(=O)c3nn(-c4ccccc4)nc3C)cc2)nc1.O=C(O)C(F)(F)F	99%	49%	22%
Cc1cccc(CN2CCCN(Cc3ccc(C(=O)Nc4ccc(C)c(F)c4)cc3)CC2)c1.O=C(O)C(F)(F)F	85%	3%	47%
Nc1nc2c(ncn2OC[C@H]2COP(=O)([O-])CO2)c(=O)[nH]1.[Na+]	92%	32%	1%
CN(C)CCCNc1nccc(N(C)c2ccc(NC(=O)Nc3cc(C(F)(F)F)ccc3F)cc2)n1.O=C(O)C(F)(F)F	93%	25%	97%
CC(C)(C)c1nn(-c2ccc(Cl)cc2)c2[nH]c(=O)c(CNCc3cccs3)cc12	100%	77%	5%
CCOc1cc(/C=N/Nc2nc3ccccc3[nH]2)ccc1OCc1ccc([N+](=O)[O-])cc1	100%	1%	2%
O=C(NCCN1CCCC1)c1cccc(-c2ccc(-c3nc4cc(F)ccc4[nH]3)cc2)c1	99%	85%	33%
CN(C)c1ccc(CN2CCCCC(NC(=O)c3cc(-c4ccccc4F)cs3)C2)cc1.O=C(O)C(F)(F)F (stereo unspecified)	100%	28%	13%
N#Cc1cc(C(=O)c2cc(Br)ccc2O)cn(-c2cc(Cl)cc(Cl)c2)c1=O	98%	35%	42%
